Experimental data from PubChem BioAssay AID612 (The Scripps Research Institute Molecular Screening Center, 2007).
Among all 62,000 compounds or so, about 420 (0.68%) were called active.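 How the source made its calls: active means inhibition above the mean of all tested compounds plus 3 SD (cut at about 43% in these data); inactive means the rest.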 The full list was thinned out, with actives kept by preference.

These molecules were tested against 5-hydroxytryptamine receptor 1A (Homo sapiens) (UniProt P08908) (assay: blockade of serotonin HTR1A receptor – cell-based, CHO, Ga15 NFAT-bla reporter, primary screen (AID 612;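 further: receptor stimulated by 5-CT agonist at 100 nM near EC80; beta-lactamase reporter measured by ratiometric fluorescence of a cleavable substrate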)). Details: CHO 5-HT1a Ga15 NFAT-bla reporter, antagonist mode; at 10 µM; hits give high values.
Sequence of 5-hydroxytryptamine receptor 1A (Homo sapiens) (P08908 whole entry, looked up): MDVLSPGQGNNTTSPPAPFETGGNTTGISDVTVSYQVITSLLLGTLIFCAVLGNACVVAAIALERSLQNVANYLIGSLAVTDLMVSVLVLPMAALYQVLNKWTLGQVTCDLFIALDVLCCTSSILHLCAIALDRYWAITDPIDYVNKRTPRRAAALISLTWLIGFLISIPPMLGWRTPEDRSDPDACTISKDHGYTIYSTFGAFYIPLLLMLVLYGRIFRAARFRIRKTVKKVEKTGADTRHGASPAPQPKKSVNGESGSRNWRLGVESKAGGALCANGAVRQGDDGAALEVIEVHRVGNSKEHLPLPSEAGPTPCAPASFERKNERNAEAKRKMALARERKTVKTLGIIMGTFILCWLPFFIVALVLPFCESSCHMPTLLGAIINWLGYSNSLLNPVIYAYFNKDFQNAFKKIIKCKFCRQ

inhibition, active:
COc1ccc(-c2cc(C(F)(F)F)nc(S(C)(=O)=O)n2)cc1OC 78.1%, CCN1CCN(c2c(Cl)cccc2NC(=O)c2ccc(Br)o2)CC1 63.5%, COc1ccc(CCN2C(=O)c3[nH]nc(-c4ccccc4O)c3C2c2ccc(C)cc2)cc1OC (centres undefined) 54.6%

inhibition, inactive:
CCCC(=O)NC(C)C(c1cccs1)N1CCN(c2ccccc2)CC1 (centres undefined) 16.9%, Cc1cc(NC(=O)CCC(=O)N(c2cccc(F)c2)C(C(=O)NC2CCCC2)c2ccncc2)no1 (centres undefined) -3.5%, CCOC(=O)CSc1nc2c(c(=O)n(C)c(=O)n2C)n1Cc1ccccc1F -3.1%, CCOC(=O)Cn1c2c(c(-c3ccccc3OC)cc1=O)CCCC2 17.8%, COc1ccc(C(CNC(=O)c2cccnc2SC)N2CCOCC2)cc1 (centres undefined) 5.3%, COc1ccc(OC)c(S(=O)(=O)N(C)CC(=O)N2CCN(c3ccccc3)CC2)c1 -11.1%, CS(=O)(=O)c1ccc2nc(NC(=O)C3C4C=CC(C4)C3C(=O)O)sc2c1 (centres undefined) -0.7%, c1ccc(-c2cn3cccnc3n2)cc1 -0.3%, COc1ccc2c(c1)CCc1c(C(=O)N3CCc4ccccc4C3)noc1-2 -3.2%, Cc1cccc(NC(=O)c2ccccc2NC(=O)C(C)(C)C)n1 1.6%, COc1ccc(C)c(Cn2c(-c3nonc3N)nc3ccccc32)c1 38.7%, CCOc1cc(-c2noc(CCC(=O)N3CCOCC3)n2)ccc1OC -10.7%, Cc1ccnc(SCCn2c(Br)nc3c2c(=O)[nH]c(=O)n3C)n1 -4.8%, CCc1nnc(NC(=O)c2nc3nccc(C)n3n2)s1 -1.7%, CCOC(=O)C1(Cc2ccc(O)cc2)NC(c2ccccc2F)C2C(=O)N(C)C(=O)C21 (centres undefined) 6.2%, COc1ccc(NC(=O)c2cccc(NC(=O)c3ccco3)c2)c(OC)c1 5.2%, Cc1oc2nc(SCC(=O)NCc3cccnc3)nc(N)c2c1C 5.1%, CSCC[C@H](NC(=O)NCc1cccs1)C(=O)O 4.7%, Cc1cnc(NC(=O)CSc2nnc(-c3ccc(Cl)cc3Cl)n2N)s1 -1.4%, COc1ncnc2sc3c(c12)CCCC3 10.5%, CN1CCN(C(=O)C2C3C=CC(C3)C2C(=O)O)CC1 (centres undefined) -4%, COC(=O)Cc1c(C)c2ccc(OCC(=O)NCc3ccc4c(c3)OCO4)cc2oc1=O 12.5%, O=C(C1CC1)N1CCN=C1SCc1ccc(Cl)cc1 13%, COc1ccccc1N1CCN(Cc2nnnn2CCc2ccccc2)CC1 5.1%, CCOC(=O)C1CCCN(C(=O)CN(c2ccc(OC)cc2)S(=O)(=O)c2c(C)noc2C)C1 (centres undefined) -9.3%, CCN1CCN(Cc2nc3c(c(=O)n(C)c(=O)n3C)n2CC(=O)c2ccccc2)CC1 4.5%, Cc1cc(C)n(-c2ccc(Cl)c(C(=O)O)n2)n1 -12.6%, COc1ccc(C2OC(=O)CC2C(=O)NC(C)C)cc1 (centres undefined) -3.4%, CCCCOc1ccc(C(C)(O)CCN2CCOCC2)cc1 (centres undefined) 8.9%, Cc1ccc(N2C(=O)CC(NCc3ccc4c(c3)OCO4)C2=O)cc1Cl (centres undefined) -4.3%, O=C(Nc1nsc(-c2ccccc2)n1)c1ccncc1 -6.7%, COc1cc(C2C(C(=O)c3ccc(C)o3)=C(O)C(=O)N2CCc2ccccc2)ccc1O (centres undefined) -1.1%, O=C(CC(NS(=O)(=O)c1ccc(Cl)cc1)c1ccco1)NC1CCCC1 (centres undefined) 7.3%, CCCCn1c(SCC(=O)N2CCC(C(=O)OCC)CC2)nc2cc(S(N)(=O)=O)ccc21 5.5%, Cc1ccc(C(c2nnnn2C(C)(C)C)N2CCc3ccccc3C2)cc1 (centres undefined) -4.5%, O=C(COc1ccc(S(=O)(=O)NCCc2ccccc2)cc1)N1CCCC1 -0.2%, CC1(C)C(=O)C2(CCCCC2)C(=O)OC1c1cccs1 (centres undefined) -2.8%, CCSC1(SCC)N=C(N)C2(C#N)C(c3ccccc3)NC(C)=CC12C#N (centres undefined) 1.4%, COC(=O)N1CN(C(=O)OC)CN(C(=O)OC)C1 -7%, c1csc(-c2cn3c(n2)SCC3)c1 5.5%, CCOc1ccc(-c2cn(S(=O)(=O)c3cccc4nsnc34)nc2N)cc1 11.8%, C/C(=N\O)C1(C)N(O)C(C)(C)C(c2ccc(Br)cc2)=[N+]1[O-] (centres undefined) -14.2%, CCn1nnc(NC(=O)c2cc(Cl)c(OC)c(Cl)c2)n1 -4.7%, COc1cc2[nH]c(=S)n(CCN3CCCCC3C)c(=O)c2cc1OC (centres undefined) 2.5%, CCCCNC(=O)c1ccccc1NC(=O)c1ccccc1N(C)S(C)(=O)=O -13.1%, COCCOC(=O)C1=C(C)N=c2s/c(=C\c3cccs3)c(=O)n2C1c1cccs1 (centres undefined) 6.2%, CN(C)CCCn1c(N)c(C#N)c2nc(C#N)c(C#N)nc21 -28.3%, Cc1noc(C)c1S(=O)(=O)NCCc1ccc(S(N)(=O)=O)cc1 -7.6%, CC(C)c1ccc(-c2nn[nH]n2)cc1 -0.6%, COc1ccc(CCN(C)CCN2C(=O)c3ccccc3C2=O)cc1OC -14.2%, COCCOC(=O)C1=C(C)NC(=O)CC1c1cc2c(cc1Br)OCO2 (centres undefined) 3.2%
